Sampled rows, rich in hits. Any-hit rate of the full collection: about 32%.
CYP2C9 activ = increases human cytochrome P450 2C9 activity; P11712; activation factor at 5 µM; hit rate 1.4% among 96,000; recombinant CYP2C9, luciferin-H conversion, luminescence; active compounds read high; factor 1 = untreated enzyme, 0 = blocked;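 active = activation factor of 2 or more for CYP2C9 at a 5 µM dose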
Target sequence (P11712 whole entry, looked up): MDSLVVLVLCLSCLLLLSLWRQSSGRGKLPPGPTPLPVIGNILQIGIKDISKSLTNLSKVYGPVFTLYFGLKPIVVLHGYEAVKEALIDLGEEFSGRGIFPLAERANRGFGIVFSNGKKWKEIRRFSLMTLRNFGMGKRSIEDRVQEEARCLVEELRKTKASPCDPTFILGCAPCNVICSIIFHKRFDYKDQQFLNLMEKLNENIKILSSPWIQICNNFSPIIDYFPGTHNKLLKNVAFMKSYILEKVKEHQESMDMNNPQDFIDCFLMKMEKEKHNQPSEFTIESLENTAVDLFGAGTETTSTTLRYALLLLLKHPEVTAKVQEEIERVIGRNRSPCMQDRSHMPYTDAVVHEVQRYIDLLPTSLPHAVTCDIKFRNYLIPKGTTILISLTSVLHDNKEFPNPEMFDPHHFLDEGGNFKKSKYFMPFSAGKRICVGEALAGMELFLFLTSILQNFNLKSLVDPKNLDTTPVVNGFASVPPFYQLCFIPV
PostGolgi yeast = growth inhibition of a yeast mutant, post-Golgi transport screen. inhibition, % at 10 µM. AID 739. hit rate 0.9% among 98,000. post-Golgi transport phenotypic cell assay;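 note: yeast cells grown in 1536-well plates; yeast grown about 18 h at 30C before absorbance read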
CYP2C19 inh = blocks human cytochrome P450 2C19. P33261. CYP2C19 Supersomes, luciferin-H EGE luminescence, 30 min. inhibition, % at 5 µM. hit rate 21% among 96,000;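 active = CYP2C19 inhibition above a set limit at 5 µM in the primary screen, cut at about 50% in these data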
PostGolgi ctrl = growth of the yeast control strain, post-Golgi counter-screen; efflux-deficient yeast background strain, growth absorbance A615, 16 h; inhibition, % at 10 µM; hit rate 5% among 98,000
CYP2C9 inh = blocks human cytochrome P450 2C9; AID 777; P11712; inhibition, % at 5 µM; hit rate 20% among 96,000; CYP2C9 Supersomes, luciferin-H conversion, luminescence;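 active = blocking of liver enzyme CYP2C9 beyond about 50% at 5 µM, limit read from the data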
CYP2C19 act = cytochrome P450 2C19 (human) activation; P33261; activation factor at 5 µM; recombinant CYP2C19, luciferin-H EGE luminescence; active compounds read high; 0 = fully inhibited enzyme, 1 = untreated enzyme; 96,000 tested, under 10 active; AID 1025;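 active = activation factor of at least 2 at 5 µM in the primary screen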
A number is an active result. Cut-off read from the data, not from the text of the source, unless noted: active = inhibition above about 30%; inactive = the rest.

Screening COc1ccc(Cc2nnc(NC(=O)c3c(-c4ccccc4)noc3C)s2)cc1 returned CYP2C9 activ inactive, PostGolgi yeast inactive, CYP2C19 inh 84, PostGolgi ctrl inactive, CYP2C9 inh 93 and CYP2C19 act inactive.
For COc1ccc(NC(=O)c2cc(-c3cc(C)cc(C)c3O)n[nH]2)cc1Cl the results were CYP2C9 activ inactive, PostGolgi yeast inactive, CYP2C19 inh inactive, PostGolgi ctrl inactive, CYP2C9 inh inactive and CYP2C19 act inactive.
Screening COc1cc(S(=O)(=O)N(Cc2ccco2)C2CCCC2)ccc1-n1cnnn1 returned CYP2C9 activ inactive, PostGolgi yeast inactive, CYP2C19 inh 98, PostGolgi ctrl inactive, CYP2C9 inh 74 and CYP2C19 act inactive.
Screening CCCC(=O)N1c2ccccc2[C@@H](N(C(C)=O)c2ccccc2)C[C@H]1C returned CYP2C9 activ inactive, PostGolgi yeast inactive, CYP2C19 inh 51, PostGolgi ctrl inactive, CYP2C9 inh 73 and CYP2C19 act inactive.
Screening CCCCN(CC)C(=O)Cn1ncc2c1-c1cc(C)ccc1OC2 returned CYP2C9 activ inactive, PostGolgi yeast inactive, CYP2C19 inh 77, PostGolgi ctrl inactive, CYP2C9 inh 70 and CYP2C19 act inactive.
For COc1ccc(N2CCN(S(=O)(=O)c3ccc(Br)s3)CC2)cc1 the results were CYP2C9 activ inactive, PostGolgi yeast inactive, CYP2C19 inh inactive, PostGolgi ctrl inactive, CYP2C9 inh inactive and CYP2C19 act inactive.
For NS(=O)(=O)c1ccc(NC(=O)CSC2CCCCC2)cc1 the results were CYP2C9 activ inactive, PostGolgi yeast inactive, CYP2C19 inh inactive, PostGolgi ctrl inactive, CYP2C9 inh inactive and CYP2C19 act inactive.
Screening COc1ccc(NC(=O)C2CC2)cc1NS(=O)(=O)c1ccc(F)cc1 returned CYP2C9 activ inactive, PostGolgi yeast inactive, CYP2C19 inh 58, PostGolgi ctrl inactive, CYP2C9 inh inactive and CYP2C19 act inactive.
CN(C1CCS(=O)(=O)C1)S(=O)C12CC3CC(CC(C3)C1)C2 (stereo unspecified) was read as PostGolgi yeast inactive and PostGolgi ctrl inactive.
For CCOC(=O)c1c(C)n(OC)c2ccc3c(no[n+]3[O-])c12 the results were CYP2C9 activ inactive, PostGolgi yeast inactive, CYP2C19 inh inactive, PostGolgi ctrl inactive, CYP2C9 inh inactive and CYP2C19 act inactive.
For Cc1nnc(NC(=O)CCC(=O)N2CCN(CCc3ccccc3)CC2)s1 the results were CYP2C9 activ inactive, CYP2C19 inh inactive, CYP2C9 inh inactive and CYP2C19 act inactive.
Screening CC(=NC1CC1)c1c(-c2ccccc2)[nH]n(-c2nc3ccccc3s2)c1=O returned CYP2C9 activ inactive, PostGolgi yeast inactive, CYP2C19 inh inactive, PostGolgi ctrl 36.1, CYP2C9 inh inactive and CYP2C19 act inactive.
Screening COCCn1c(SCC(=O)Nc2ccc(S(N)(=O)=O)cc2)nc2ccccc21 returned CYP2C9 activ inactive, PostGolgi yeast inactive, CYP2C19 inh inactive, PostGolgi ctrl inactive, CYP2C9 inh 68 and CYP2C19 act inactive.
`O=C(NCC1(c2ccccc2)CCCC1)c1cccc(Br)c1` gave CYP2C9 activ inactive, PostGolgi yeast inactive, CYP2C19 inh inactive, PostGolgi ctrl inactive, CYP2C9 inh inactive and CYP2C19 act inactive.
Screening CC(C)n1nnnc1SCC(=O)c1ccc2c(c1)OCCO2 returned CYP2C9 activ inactive, PostGolgi yeast inactive, CYP2C19 inh 63, PostGolgi ctrl inactive, CYP2C9 inh inactive and CYP2C19 act inactive.
Screening COc1cccc2c(=O)c(C(=O)O)c[nH]c12 returned CYP2C9 activ inactive, PostGolgi yeast inactive, CYP2C19 inh inactive, PostGolgi ctrl inactive, CYP2C9 inh inactive and CYP2C19 act inactive.
`Nn1cc(-c2ccccc2)nc1SCC(=O)N1CCN(S(=O)(=O)c2ccc3ccccc3c2)CC1` gave CYP2C9 activ inactive, PostGolgi yeast inactive, CYP2C19 inh inactive, PostGolgi ctrl inactive, CYP2C9 inh inactive and CYP2C19 act inactive.
Screening CN(C)/C=C1\N=C(c2cccs2)OC1=O returned CYP2C9 activ inactive, PostGolgi yeast inactive, CYP2C19 inh inactive, PostGolgi ctrl inactive, CYP2C9 inh inactive and CYP2C19 act inactive.
Screening C=CCc1c(OC)ccc2ccc(=O)oc12 returned CYP2C9 activ 2.2, PostGolgi yeast inactive, CYP2C19 inh 56.9, PostGolgi ctrl inactive, CYP2C9 inh inactive and CYP2C19 act inactive.
